# Measured values as given in publication PMC4336329 (PLoS ONE, 2015).
# In all, about 310,000 compounds went through this assay and about 14,000 (4.5%) showed an effect of 50% or more. Effects have a minus sign here. What follows is part of a selection rich in strong results, with near analogues and random picks from the rest.
# Biological target: human ether-à-go-go-related gene (hERG) potassium channel (human, UniProt Q12809)
# Assay: primary screen, population patch clamp on CHO cells stably expressing hERG; higher = less effect of the substance
# 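Also: peak tail current of the secondary pulse compared with the same well before compound.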
# human ether-à-go-go-related gene (hERG) potassium channel, sequence (Q12809 whole entry, looked up): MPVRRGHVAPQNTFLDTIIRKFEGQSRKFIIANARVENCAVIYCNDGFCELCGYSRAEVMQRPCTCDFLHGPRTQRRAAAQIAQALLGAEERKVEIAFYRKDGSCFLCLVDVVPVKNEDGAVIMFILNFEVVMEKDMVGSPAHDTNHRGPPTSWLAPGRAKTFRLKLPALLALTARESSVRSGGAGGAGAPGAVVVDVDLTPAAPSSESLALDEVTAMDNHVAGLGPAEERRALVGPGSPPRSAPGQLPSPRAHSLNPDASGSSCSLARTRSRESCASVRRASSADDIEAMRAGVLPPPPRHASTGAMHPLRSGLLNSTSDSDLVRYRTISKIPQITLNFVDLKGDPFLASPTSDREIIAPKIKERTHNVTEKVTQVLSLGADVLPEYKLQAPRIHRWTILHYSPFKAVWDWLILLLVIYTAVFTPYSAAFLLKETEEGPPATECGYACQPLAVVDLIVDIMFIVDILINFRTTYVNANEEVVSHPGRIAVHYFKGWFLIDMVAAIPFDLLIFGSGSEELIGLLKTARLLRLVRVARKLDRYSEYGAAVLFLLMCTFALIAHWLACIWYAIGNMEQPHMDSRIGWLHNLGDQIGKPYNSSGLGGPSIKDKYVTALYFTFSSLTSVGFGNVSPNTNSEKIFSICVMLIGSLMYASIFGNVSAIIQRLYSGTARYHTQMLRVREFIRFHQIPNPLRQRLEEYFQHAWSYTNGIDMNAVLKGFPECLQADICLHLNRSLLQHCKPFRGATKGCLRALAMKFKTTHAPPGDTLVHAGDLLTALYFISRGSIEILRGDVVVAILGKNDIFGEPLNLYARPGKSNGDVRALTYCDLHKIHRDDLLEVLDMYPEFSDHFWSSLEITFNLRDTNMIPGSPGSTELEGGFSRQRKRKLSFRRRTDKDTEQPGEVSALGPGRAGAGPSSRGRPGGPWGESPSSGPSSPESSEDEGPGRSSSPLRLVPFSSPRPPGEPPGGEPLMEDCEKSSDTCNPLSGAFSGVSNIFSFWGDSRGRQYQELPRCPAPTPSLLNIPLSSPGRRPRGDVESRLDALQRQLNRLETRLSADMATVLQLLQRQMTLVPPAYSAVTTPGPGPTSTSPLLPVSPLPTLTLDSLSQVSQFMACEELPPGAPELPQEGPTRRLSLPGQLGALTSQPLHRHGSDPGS
row,SMILES,"hERG current change (%, negative = inhibition) at 10uM [%]"
1,O=C(O)[C@H]1CCCN1S(=O)(=O)c1cccc2cccnc12,0.132
2,CC1CCN(CCCNC(=O)c2ccc3c(Cl)c4c(nc3c2)CCCC4)CC1,-40.9
3,Clc1ccc2oc(-c3ccccn3)nc2c1,-0.352
4,Clc1ccc(C[n+]2cc(-c3ccccc3)n3c2CCCCC3)c(Cl)c1.[Br-],-74.4
5,Cc1c(C)c2ccc(OCC(=O)N3CCN(C(=O)C4COc5ccccc5O4)CC3)cc2oc1=O (stereo not drawn),-60.9
6,Cc1ccc(S(=O)(=O)CC(=O)N2CCN(c3cccc(C(F)(F)F)c3)CC2)cc1,-50.4
7,COCCNc1oc(-c2ccc(C)cc2)nc1C#N,8.26
8,CCCc1cc(=O)oc2cc(OCC(=O)N3CCC(C(=O)O)(c4ccccc4)CC3)ccc12,6.41
9,OC1(c2ccc(Br)cc2)CN(c2ccccc2)C2=[N+]1CCS2.[Br-] (stereo not drawn),-19.5
10,O=C(O)CCCCC1SCC2NC(=O)NC21 (stereo not drawn),3.46
11,Cc1nc2ccccc2c(=O)n1-c1ccc(F)cc1,-12.1
12,C=CCc1c(C)nc(SC)nc1Nc1ccc(C)cc1,-14.3
13,COC(=O)c1ccccc1NC(=O)COC(=O)CO/N=C(\C)c1ccc2c(c1)OCO2,21
14,Cc1cc(OCc2cc(C(=O)N(C)C3CCOCC3)no2)cc(C)c1Cl,-13.5
15,Cn1ccnc1C(O)c1cc(C(C)(C)C)c(O)c(C(C)(C)C)c1 (stereo not drawn),-37.3
16,CCN1/C(=C\C(C)=O)Sc2ccc(OC)cc21,13.9
17,CCN1CCN(c2c(Cl)cccc2NC(=O)c2ccc3c(c2)OCCO3)CC1,-38.4
18,Cc1ccc2oc(C(=O)N3CCC(C(N)=O)(N4CCCCC4)CC3)c(C)c2c1,-27
19,COc1ccccc1COCC(O)CN(Cc1ccco1)Cc1ccccc1O (stereo not drawn),-27
20,CCCCn1nnnc1SCC(=O)Nc1ccc(C)cc1,2.26
21,COc1ccccc1N1CCc2c(C)nc3c(OC)cccc3c21,-61
22,O=C(NCc1cccnc1)Nc1ccc2c(c1)OCO2,-7.04
23,COc1ccccc1C(=O)Nn1c(-c2cccs2)nc2ccccc2c1=O,-2.66
24,Cc1nnc(Nc2ccc3c(c2)ncn3C)c2ccccc12,0.0649
25,O=C(C1=C[C@H](c2ccc(C(F)(F)F)cc2)C[C@H](OCc2ccc(CO)cc2)O1)N1CCCCCCC1,-17.7
26,CC(C)CC1c2[nH]c3ccccc3c2CCN1C(=O)c1cnccn1 (stereo not drawn),3.61
27,Cc1nn(CC(=O)NCc2ccccc2)c(=O)c2cccn12,9.27

row,SMILES,"hERG current change (%, negative = inhibition) at 10uM [%]"
1,Cc1sc2ncnc(N/N=C/c3ccc(O)cc3)c2c1C,2.28
2,Cc1ccc(CS(=O)Cc2ccc(C(=O)NC3CCCCC3)o2)cc1 (stereo not drawn),2.31
3,Cc1cccc(N2CCN(C(=O)CN(C)S(=O)(=O)c3ccc4c(c3)CCC(=O)N4)CC2)c1C,-60.5
4,COc1ccccc1N1CCN(C(=O)/C=C/c2ccc3c(c2)OCO3)CC1,-10.5
5,O=C(Oc1ccc2ccc(=O)oc2c1)c1ccco1,-73.1
6,C/C(=N\NC(=O)CNC(=O)c1ccc(Br)cc1)c1ccco1,5.38
7,Nc1nc(COC(=O)C2CC(=O)N(CCc3ccccc3)C2)nc(Nc2ccccc2)n1 (stereo not drawn),-52.2
8,O=C(O)c1cccc(Cn2c(Cl)c(/C=N/NC(=O)c3ccco3)sc2=O)c1,38.3
9,O=C(CSc1nnc(SCc2ccc(Cl)cc2)s1)N1CCN(C(=O)c2ccco2)CC1,-33.7
10,O=C(Nc1ccccc1N1CCCC1)c1ccc(Cl)c(S(=O)(=O)N2CCOCC2)c1,-41.4
11,CCN(CC)C(=O)c1[nH]cnc1C(=O)Nc1ccon1,0.396
12,O=C(COC(=O)/C=C/c1cccc(Br)c1)NC1CC1,-2.84
13,O=C(NC1CCCc2ccccc21)C1CCN(S(=O)(=O)N2CCCCCC2)CC1 (stereo not drawn),-12.8
14,COc1cc(C(=O)NCCNc2nc3ccc(C)cc3cc2C#N)cc(OC)c1OC,-4.74
15,COc1ccc2ncn(-c3ccccc3)c2c1,-7.39
16,CCOc1ccc(NC(=O)C(=O)NCC2CCCN2CC)cc1 (stereo not drawn),-16.4
17,O=c1c(C=NCC2CCCO2)c(-c2ccccc2)[nH]n1-c1ccc([N+](=O)[O-])cc1 (stereo not drawn),7.58
18,NC(=O)c1ccc(-c2nnn(CC(=O)Nc3cccc(S(=O)(=O)N4CCCC4)c3)n2)cc1,4.54
19,CCC(=O)c1ccc(OCC(=O)N2CCN(S(=O)(=O)c3ccc(Cl)s3)CC2)cc1,-4.53
20,O=C(Nc1cccc(Cl)c1N1CCCC1)c1ccc([N+](=O)[O-])o1,9.6
21,Cn1c2ccccc2c2nnc(SCC(N)=O)nc21,-7.5
22,CC(=O)c1ccc(N2Cc3ccccc3C2)cc1,-2.58
23,O=C(CC1C(=O)NCCN1Cc1cccc(C(F)(F)F)c1)NCCc1cnccn1 (stereo not drawn),7.22
24,CC(=O)N1N=C(c2cccc([N+](=O)[O-])c2)OC1(C)CC(=O)Nc1ccccc1 (stereo not drawn),-12
25,O=C(CN1CCN(S(=O)(=O)c2ccc(Cl)c(Cl)c2)CC1)N1CCCCC1,-53.5
26,O=C(CNc1ccc2c(c1)OCO2)N/N=C\c1ccccc1Cl,3.98
27,O=C(N/N=C/c1cccnc1)c1ccccc1,17.3
